Test results from PubChem BioAssay AID1159580 (chemical genetic matrix, 2015).
Out of some 5,500 compounds screened, about 2,000 (36%) were called active. Inconclusive results (about 18%) are left out. Rule as the data show it: active = normalized growth mostly below about 0.91 (no sharp cut-off); inconclusive = no clear call, values can overlap the other calls; inactive = mostly above about 0.92. The list shows a part of the results.

Experiment: chemical genetic growth profiling, strain panel (AID 1159580);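 also: tested at 20 µM; growth read once vehicle control cultures reached saturation at 30 °C; 1 = growth at the plate median or of vehicle wells; lower values mean less growth of the strain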
Details: S. cerevisiae deletion strains, growth OD

Measured: normalized growth

C=C1C(=O)[C@]23[C@H](O)[C@H]1CC[C@H]2[C@@]12CO[C@]3(O)[C@H](O)[C@@H]1C(C)(C)CC[C@@H]2O
inactive: locus YAL021C, strain ccr4, active compounds read low 1.02 | locus YAL026C, strain drs2, active compounds read low 0.99 | locus YAL030W, strain snc1, active compounds read low 1 | locus YBL061C, strain skt5, active compounds read low 0.987 | locus YBR009C, strain hhf1, active compounds read low 0.948 | locus YBR023C, strain chs3, active compounds read low 0.991 | locus YBR171W, strain sec66, active compounds read low 0.999 | locus YBR231C, strain swc5, active compounds read low 1.01 | locus YBR279W, strain paf1, active compounds read low 1 | locus YCL011C, strain gbp2, active compounds read low 0.983 | locus YCL016C, strain dcc1, active compounds read low 0.972 | locus YCL061C, strain MRC1, active compounds read low 1 | locus YCL069W, strain vba3, active compounds read low 0.995 | locus YCR088W, strain abp1, active compounds read low 1 | locus YDL005C, strain med2, active compounds read low 1.01 | locus YDL040C, strain nat1, active compounds read low 0.993 | locus YDR001C, strain nth1, active compounds read low 1 | locus YDR069C, strain doa4, active compounds read low 1.04 | locus YDR137W, strain rgp1, active compounds read low 0.99 | locus YDR159W, strain sac3, active compounds read low 1 | locus YDR195W, strain ref2 1.03 | locus YDR297W, strain sur2, active compounds read low 1 | locus YDR334W, strain swr1, active compounds read low 0.994 | locus YDR335W, strain msn5, active compounds read low 1 | locus YDR392W, strain spt3, active compounds read low 0.883 | locus YEL003W, strain gim4, active compounds read low 0.992 | locus YEL037C, strain rad23, active compounds read low 1 | locus YEL061C, strain CIN8 (second series), active compounds read low 1 | locus YER015W, strain faa2, active compounds read low 0.982 | locus YER016W, strain bim1, active compounds read low 1.01 | locus YER111C, strain swi4, active compounds read low 0.999 | locus YER155C, strain BEM2 (second series), active compounds read low 0.984 | locus YFR010W, strain ubp6, active compounds read low 0.995 | locus YGL167C, strain pmr1, active compounds read low 0.995 | locus YGL173C, strain kem1, active compounds read low 1 | locus YGL227W, strain vid30, active compounds read low 1 | locus YGL240W, strain doc1, active compounds read low 1.02 | locus YGL253W, strain hxk2, active compounds read low 1.02 | locus YHR013C, strain ard1, active compounds read low 1.03 | locus YHR027C, strain rpn1, active compounds read low 0.986 | locus YHR030C, strain SLT2, active compounds read low 1.01 | locus YHR079C, strain IRE1, active compounds read low 0.992 | locus YHR142W, strain chs7, active compounds read low 1.01 | locus YJL092W, strain hpr5, active compounds read low 1.02 | locus YJL095W, strain BCK1 (second series), active compounds read low 0.99 | locus YJL095W, strain BCK1, active compounds read low 0.974 | locus YJL115W, strain asf1, active compounds read low 0.988 | locus YJL129C, strain trk1, active compounds read low 1.03 | locus YJL154C, strain vps35, active compounds read low 1.01 | locus YJL164C, strain tpk1, active compounds read low 0.972 | locus YJL166W, strain qcr8, active compounds read low 1.02 | locus YJL187C, strain SWE1, active compounds read low 1.02 | locus YJR066W, strain TOR1, active compounds read low 0.962 | locus YKL160W, strain elf1, active compounds read low 1.04 | locus YKR026C, strain gcn3, active compounds read low 0.994 | locus YKR091W, strain srl3, active compounds read low 0.995 | locus YLL001W, strain dnm1, active compounds read low 1 | locus YLL026W, active compounds read low 0.992 | locus YLL041C, strain sdh2, active compounds read low 0.991 | locus YLR027C, strain aat2, active compounds read low 1 | locus YLR113W, strain HOG1, active compounds read low 0.94 | locus YLR221C, strain rsa3, active compounds read low 0.975 | locus YLR258W, strain gsy2, active compounds read low 0.994 | locus YLR262C, strain YPT6 (second series), active compounds read low 1.01 | locus YLR320W, strain mms22, active compounds read low 1.01 | locus YLR342W, strain FKS1, active compounds read low 1.01 | locus YLR357W, strain rsc2, active compounds read low 0.999 | locus YLR370C, strain arc18, active compounds read low 0.973 | locus YLR384C, strain iki3, active compounds read low 0.993 | locus YML120C, strain ndi1, active compounds read low 0.982 | locus YMR058W, strain fet3, active compounds read low 1 | locus YMR125W, strain sto1, active compounds read low 1.02 | locus YMR129W, active compounds read low 0.997 | locus YMR205C, strain PFK2, active compounds read low 1.02 | locus YMR231W, strain pep5, active compounds read low 0.994 | locus YNL071W, strain lat1, active compounds read low 1.01 | locus YNL183C, strain NPR1, active compounds read low 0.95 | locus YNL209W, strain ssb2, active compounds read low 0.993 | locus YNL248C, strain rpa49, active compounds read low 1.06 | locus YNL322C, strain KRE1 (second series), active compounds read low 0.994 | locus YNR049C, strain mso1, active compounds read low 0.99 | locus YOR001W, strain rrp6, active compounds read low 0.964 | locus YOR070C, strain gyp1, active compounds read low 0.992 | locus YOR080W, strain dia2, active compounds read low 0.998 | locus YOR083W, strain WHI5, active compounds read low 1.02 | locus YOR106W, strain vam3, active compounds read low 1.02 | locus YOR231W, strain MKK1, active compounds read low 1.02 | locus YOR265W, strain rbl2, active compounds read low 0.984 | locus YOR270C, strain vph1, active compounds read low 1.04 | locus YOR290C, strain snf2, active compounds read low 0.996 | locus YPL051W, strain arl3, active compounds read low 1.04 | locus YPL078C, strain atp4, active compounds read low 1.04 | locus YPL106C, strain sse1, active compounds read low 0.981 | locus YPL240C, strain hsp82, active compounds read low 0.975 | locus YPL256C, strain CLN2, active compounds read low 0.984
